# Where a name gives a salt, the structure may show the parent alone.
# Columns and labels:
# Conditions in all cases: 10 µM; exposure time 6 h
# [1] = tested on: Danio rerio larvae (5 dpf); assay: difference in excitability vs DMSO (percentage points); higher = more excitable than DMSO
# Procedure, shortened: (§1)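 Wild-type 5 dpf zebrafish larvae in 96-well plates were given 100 µL egg water containing library compound at 10 µM final for 6 h. After 3 h of exposure, plates at 28.5 ℃ were photographed every 6 s during a 3-h programme of moving lines and 100 ms, 400Hz tones. Z-LaP Tracker (a DeepLabCut model) quantified each behaviour, averaged over 48 larvae per compound. Values are the compound mean minus the DMSO-vehicle control, in percentage points.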
# [2] = tested on: Danio rerio larvae (5 dpf); assay: difference in startle response vs DMSO (percentage points); higher = stronger startle than DMSO
# Procedure, shortened: as §1
# [3] = tested on: Danio rerio larvae (5 dpf); assay: difference in activity during first hour vs DMSO (percentage points); higher = more activity than DMSO
# Procedure, shortened: as §1
# [4] = tested on: Danio rerio larvae (5 dpf); assay: difference in habituation to acoustic stimuli vs DMSO (percentage points); higher = more habituation than DMSO
# Procedure, shortened: as §1
# [5] = tested on: Danio rerio larvae (5 dpf); assay: difference in combined optomotor response to red, green and blue moving lines vs DMSO (percentage points); higher = stronger optomotor response than DMSO
# Procedure, shortened: as §1
Structure (SMILES),difference in excitability [1],difference in startle response [2],difference in activity during first hour [3],difference in habituation to acoustic stimuli [4],difference [5]
COc1cccc2c1C(=O)c1c(O)c3c(c(O)c1C2=O)C[C@@](O)(C(=O)CO)C[C@@H]3O[C@H]1C[C@H](N)[C@H](O)[C@H](C)O1 [Doxorubicin (hydrochloride)],6.65,3.55,-7.11,6.05,-4.42
CO[C@H]1/C=C/O[C@@]2(C)Oc3c(C)c(O)c4c(O)c(c5c(nc6cc(C)ccn65)c4c3C2=O)NC(=O)/C(C)=C\C=C\[C@H](C)[C@H](O)[C@@H](C)[C@@H](O)[C@@H](C)[C@H](OC(C)=O)[C@@H]1C [Rifaximin],-5.63,-5.31,13.2,0.472,0.85
C/C=C1\NC(=O)[C@H]2CSSCC/C=C/[C@H](CC(=O)N[C@H](C(C)C)C(=O)N2)OC(=O)[C@H](C(C)C)NC1=O [Romidepsin],2.86,-0.00342,21,0.496,8.55
CC(C)(C(=O)c1cccnc1)c1cccnc1 [Metyrapone],1.48,5.62,-0.661,1.75,4.5
CCOC(=O)c1ccc(C#Cc2ccc3c(c2)C(C)(C)CCS3)nc1 [Tazarotene],13.2,-9.42,54.2,-9.47,-15.1
CC(=O)O[C@H]1CC[C@@]2(C)C(=CC[C@@H]3[C@@H]2CC[C@]2(C)C(c4cccnc4)=CC[C@@H]32)C1 [Abiraterone Acetate],9.1,-1.78,-2.76,-1.15,2.44
CCC[C@@H]1C[C@@H](C(=O)N[C@@H]([C@H]2O[C@H](SC)[C@H](O)[C@@H](O)[C@H]2O)[C@H](C)Cl)N(C)C1 [Clindamycin],-2.97,2.68,-14.7,4.82,-4.05
CCCN(CCC)CCc1cccc2c1CC(=O)N2 [Ropinirole (hydrochloride)],31.3,-0.638,-13.7,-1.82,-4.31
C[N+](C)(C)CCOC(N)=O [Carbamoylcholine (chloride)],2.95,2.73,-0.038,1.09,1.31
CCC(=O)O[C@]1(C(=O)CCl)[C@@H](C)C[C@H]2[C@@H]3C[C@H](F)C4=CC(=O)C=C[C@]4(C)[C@@]3(F)[C@@H](O)C[C@@]21C [Halobetasol Propionate],12.1,1.54,3.96,-4.09,3.99
O=C(O)CCc1nc(-c2ccccc2)c(-c2ccccc2)o1 [Oxaprozin],17.9,-7.37,3.28,-4.84,-6.06
CNCCC(Oc1ccc(C(F)(F)F)cc1)c1ccccc1 (stereo not given) [Fluoxetine (hydrochloride)],2.79,-8.12,-19.3,-5.89,-6.12
Nc1nc(=O)n([C@@H]2CS[C@H](CO)O2)cc1F [Emtricitabine],1.12,-4.62,11.4,4.83,7.06
CN(CCOc1ccc(NS(C)(=O)=O)cc1)CCc1ccc(NS(C)(=O)=O)cc1 [Dofetilide],-1.01,-4.06,7.17,7,7.94
Cc1cc(C(C)(C)C)c(O)c(C)c1CC1=NCCN1 [Oxymetazoline (hydrochloride)],2.23,-0.966,-13.2,6.77,0.729
CCc1c(C)[nH]c2c1C(=O)C(CN1CCOCC1)CC2 (stereo not given) [Molindone (hydrochloride)],4.99,-3.27,-7.67,-1.62,-2.83
CC(C)N1CCN(c2ccc(OCC3COC(Cn4cncn4)(c4ccc(Cl)cc4Cl)O3)cc2)CC1 (stereo not given) [Terconazole],18,-1.46,2.36,-6.11,0.243
O=C(O)c1cn(C2CC2)c2cc(N3CCNCC3)c(F)cc2c1=O [Ciprofloxacin (hydrochloride)],5.21,-3.39,16.5,2.26,2.77
CN1C(=O)OC(C)(C)C1=O [Trimethadione],6.43,11.1,-6,3.86,-0.0394
NCCNCCNCCN [Trientine (hydrochloride)],15.9,-0.163,13,-1.81,-9.36
CC(C)OC(=O)OCOP(=O)(CO[C@H](C)Cn1cnc2c(N)ncnc21)OCOC(=O)OC(C)C [Tenofovir Disoproxil (fumarate)],9.75,2.55,6.31,0.343,8.11
CC(=O)NCCCS(=O)(=O)O [Acamprosate (calcium salt)],5.62,1.29,-8.55,7.23,4.69
CNCc1ccc(-c2[nH]c3cc(F)cc4c3c2CCNC4=O)cc1 [Rucaparib],15.9,5.43,-11,15.7,11
CCCCCC(=O)O[C@]1(C(C)=O)CC[C@H]2[C@@H]3CCC4=CC(=O)CC[C@]4(C)[C@H]3CC[C@@]21C [Hydroxyprogesterone Caproate],5.64,-9.54,-13.7,-9.28,-15.8
C[C@@H]1CCO[C@H]2Cn3cc(C(=O)NCc4ccc(F)cc4F)c(=O)c(O)c3C(=O)N12 [Dolutegravir],9.08,3.83,7.43,1.07,7.64

Structure (SMILES),difference in excitability [1],difference in startle response [2],difference in activity during first hour [3],difference in habituation to acoustic stimuli [4],difference [5]
CC1Cc2ccccc2N1NC(=O)c1ccc(Cl)c(S(N)(=O)=O)c1 (stereo not given) [Indapamide],4.58,1.23,7.09,-1.64,1.06
O=C(O)CCCc1ccccc1 [Sodium 4-Phenylbutyrate],-1.36,2.31,-3.38,1.43,5.24
O=C(c1ccccc1)c1ccc2n1CCC2C(=O)O (stereo not given) [Ketorolac (tromethamine salt)],-0.0297,5.09,-3.37,7.86,-1.11
Cc1ccc(=O)n(-c2ccccc2)c1 [Pirfenidone],-2.03,3.37,0.0618,2.62,8.23
CNC(=O)c1cc(Oc2ccc(NC(=O)Nc3ccc(Cl)c(C(F)(F)F)c3)c(F)c2)ccn1 [Regorafenib],20.9,-2.66,-3.38,-6.09,1.15
CC(=O)Oc1ccccc1C(=O)Nc1ncc([N+](=O)[O-])s1 [Nitazoxanide],12.9,-13.9,-14.8,-12.4,-17.8
Cc1nccn1CC1CCc2c(c3ccccc3n2C)C1=O (stereo not given) [Ondansetron (hydrochloride hydrate)],12.1,-1.85,6.77,-3.59,4.66
CCCCC[C@H](O)/C=C/[C@H]1[C@H](O)CC(=O)[C@@H]1C/C=C\CCCC(=O)O [Prostaglandin E2],16.7,-5.41,2.46,4.14,5.15
CNNCc1ccc(C(=O)NC(C)C)cc1 [Procarbazine (hydrochloride)],0.724,-0.558,6.39,-5.35,4.87
CC(C)(S)[C@@H](N)C(=O)O [Penicillamine],1.99,3.43,-11.2,6.31,4.5
CN1CCC(=C2c3ccccc3CCn3c(C=O)cnc32)CC1 [Alcaftadine],-1.49,3.88,20.6,-3,-2.52
CC(C)(C)NCC(O)c1ccc(O)c(CO)c1 (stereo not given) [Salbutamol (hydrochloride)],7.67,-7.77,15.5,-0.991,4.05
CCCN[C@H]1CCc2nc(N)sc2C1 [(S)-Pramipexole (hydrochloride)],6.47,-2.57,-10.9,5.7,0.342
CC(=O)NS(=O)(=O)c1ccc(N)cc1 [Sulfacetamide (sodium salt)],9.42,1.32,-8.28,4.81,7.06
CC(=O)OC[C@H]1O[C@@H]([S-])[C@H](OC(C)=O)[C@@H](OC(C)=O)[C@@H]1OC(C)=O.CCP(CC)CC.[Au+] [Auranofin],6.43,-4.17,11,2.14,-5.02
CN1CCCC(n2nc(Cc3ccc(Cl)cc3)c3ccccc3c2=O)CC1 (stereo not given) [Azelastine (hydrochloride)],19.9,1.87,-5.88,-2.38,3.47
CN[C@H]1CC[C@@H](c2ccc(Cl)c(Cl)c2)c2ccccc21 [Sertraline (hydrochloride)],8.65,9.23,-22.3,-4.17,-15.1
Clc1ccccc1C(c1ccccc1)(c1ccccc1)n1ccnc1 [Clotrimazole],-0.151,4.37,-19.1,-10.2,-12.6
CCCCC(C)(O)C/C=C/[C@H]1[C@H](O)CC(=O)[C@@H]1CCCCCCC(=O)OC (mixture of isomers) [Misoprostol],9.78,0.222,-2.79,7.1,-1.41
Nc1c(CC(=O)O)cccc1C(=O)c1ccc(Br)cc1 [Bromfenac (sodium salt)],22,-1.71,7.18,-4.75,1.64
COc1c(C)c2c(c(O)c1C/C=C(\C)CCC(=O)OCCN1CCOCC1)C(=O)OC2 [Mycophenolate Mofetil],7.89,-4.66,-3.09,-2.74,1.02
Cc1cnc(NC(=O)C2=C(O)c3ccccc3S(=O)(=O)N2C)s1 [Meloxicam],5.53,6.51,-3.33,3.11,4.63
COc1ccc(OC)c(C(O)CNC(=O)CN)c1 (stereo not given) [Midodrine (hydrochloride)],7.59,-5.94,6.73,0.23,5.44
CN(C)C(=O)N[C@H]1CC[C@H](CCN2CCN(c3cccc(Cl)c3Cl)CC2)CC1 [Cariprazine (hydrochloride)],11.3,-2.66,-2.12,-3.39,-1.22
